In PubChem BioAssay AID720530 (The Scripps Research Institute Molecular Screening Center, 2013):
Hit rate of the full screen: of about 1,000 compounds, about 260 (26%) were called active. Only a sample is shown. Values without a mark were called inactive. Rule as the data show it: active = inhibition above about 21%; inactive = the rest.

Biological target: E3 ubiquitin-protein ligase UHRF1 (Homo sapiens) (UniProt Q96T88)
Experiment: UHRF1 methylated DNA binding inhibitors, counter-screen for MBD2 inhibitor project, biochemical, TR-FRET, human UHRF1 (AID 720530);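 also: UHRF1 SRA domain binding a labeled hemimethylated CpG hairpin DNA; 0% = vehicle only and 100% = reference inhibitor with vehicle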
Details: UHRF1 binding to methylated oligonucleotide, at 4.4 µM, active compounds read high

Chain of E3 ubiquitin-protein ligase UHRF1 (Homo sapiens) (Q96T88 whole entry, looked up, the tested form may be a part): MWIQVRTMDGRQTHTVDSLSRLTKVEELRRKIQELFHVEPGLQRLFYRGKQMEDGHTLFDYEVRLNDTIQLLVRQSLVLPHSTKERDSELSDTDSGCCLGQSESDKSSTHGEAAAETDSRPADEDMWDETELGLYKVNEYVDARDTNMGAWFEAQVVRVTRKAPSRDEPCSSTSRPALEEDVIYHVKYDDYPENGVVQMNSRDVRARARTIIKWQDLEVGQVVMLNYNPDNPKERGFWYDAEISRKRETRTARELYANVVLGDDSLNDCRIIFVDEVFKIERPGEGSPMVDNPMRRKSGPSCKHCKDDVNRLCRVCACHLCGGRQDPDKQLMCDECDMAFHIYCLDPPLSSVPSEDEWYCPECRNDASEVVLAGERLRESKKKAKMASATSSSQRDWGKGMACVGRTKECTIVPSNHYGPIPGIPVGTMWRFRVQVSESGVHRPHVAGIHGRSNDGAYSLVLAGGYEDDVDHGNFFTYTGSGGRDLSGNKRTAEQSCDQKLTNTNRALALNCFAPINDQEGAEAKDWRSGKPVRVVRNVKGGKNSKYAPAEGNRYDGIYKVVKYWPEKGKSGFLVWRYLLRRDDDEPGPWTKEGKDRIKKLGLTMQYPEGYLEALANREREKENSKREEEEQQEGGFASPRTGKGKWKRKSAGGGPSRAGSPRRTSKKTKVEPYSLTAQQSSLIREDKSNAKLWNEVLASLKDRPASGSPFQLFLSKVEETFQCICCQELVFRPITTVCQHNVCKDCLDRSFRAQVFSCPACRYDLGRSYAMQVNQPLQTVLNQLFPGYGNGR

SMILES | inhibition
Cc1cc(/C=C2/C(=O)NC(=O)N(Cc3ccco3)C2=O)c(C)n1-c1ccc(C(=O)O)cc1 | 15.7%
COc1ccc(N2C(=O)/C(=C/c3ccco3)C(=O)NC2=S)cc1 | 97.2% (active)
O=C1NC(=O)N(Cc2ccco2)C(=O)/C1=C\c1ccc(-c2ccc(F)cc2)o1 | 12.8%
